Among the test systems are TLK1; TLK2; TNIK; TNK1; TNK2; TNNI3K; TRKB.
What all share (conditions): concentration: 1 μM, replicates: in singlicate; n = 1
The subject of another assay is T1, TIE2.
T1 construct: gene TEK

The subject of another assay is T2, TRKA.
T2 construct: gene NTRK1

Another assay concerns T3, TRKC.
T3 construct: gene NTRK3
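Note: KINOMEscan kinase panel screen.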

With `CCS(=O)(=O)c1ccc(OC)c(Nc2ncc(-c3ccc(F)cc3)o2)c1.Cl` [GW591947], the “%Inh” value with TIE2 is given as 0%; with TLK1 it was 0%; with TLK2 it was 0%; in the assay with TNIK, 0%; in the assay with TNK1 it was 0%; in the assay on TNK2, 12%. The “%Inh” value in the assay with TNNI3K was 8%; in the assay with TRKA it was 15%; in the assay on TRKB, 0%; in the assay with TRKC it was 0%.

`COc1cccc(C2=C(N(C)c3ccccc3)C(=O)NC2=O)c1` [SB-334865]: the “%Inh” value with TIE2 is on record as 0%; with TLK1, 4%; in the assay with TLK2 it was 4%; with TNIK it was 0%; with TNK1, 0%; with TNK2, 19%. The “%Inh” value in the assay on TNNI3K stood at 11%; in the assay on TRKA, 0%; in the assay on TRKB it was 0%; in the assay with TRKC, 23%.

Take `Nc1ncnc2c1ncn2-c1cccc(F)c1` [SKF-97560]: the “%Inh” value in the assay with TIE2 is reported as 0%; in the assay with TLK1, 0%; in the assay with TLK2, 0%; in the assay on TNIK, 4%; in the assay on TNK1, 23%; in the assay with TNK2 it was 15%. Also, the “%Inh” value with TNNI3K was determined as 100%; with TRKA it was 60%; with TRKB, 41%; with TRKC, 41%.

`COc1ccc(CNC(=O)NC2CCN(c3ccnc(Nc4ccc(F)cc4)n3)C2)cc1` (stereo not drawn) [GSK1379706]: the “%Inh” value in the assay on TIE2 worked out at 2%; in the assay with TLK1, 26%; with TLK2, 16%; in the assay with TNIK it was 0%; in the assay with TNK1, 0%; in the assay on TNK2, 10%. Moreover, the “%Inh” value in the assay on TNNI3K is reported as 10%; in the assay with TRKA, 54%; in the assay with TRKB, 26%; in the assay on TRKC it was 44%.

With `COC(=O)c1c(-c2ccccc2)c2cc(C)ccc2c(=O)n1Cc1ccccc1`, the “%Inh” value with TIE2 was determined as 0%; with TLK1, 9%; in the assay on TLK2, 0%; with TNIK it was 0%; in the assay with TNK1, 0%; in the assay on TNK2 it was 0%. Also, the “%Inh” value in the assay on TNNI3K, in the assay with TRKA, with TRKB and in the assay on TRKC was 0% throughout.

With `Cc1c(Cn2c(C)nn3c(=O)cc(N4CCO[C@H](C)C4)nc23)cccc1C(F)(F)F` [GSK2373690], the “%Inh” value is recorded as 0% in the assay on TIE2; 0% with TLK1; 0% with TLK2; 0% in the assay on TNIK; 0% in the assay on TNK1; 13% with TNK2. Also, the “%Inh” value in the assay with TNNI3K was found to be 4%; in the assay on TRKA, 0%; in the assay on TRKB, 6%; with TRKC, 11%.

In the case of `Cc1nnc(-c2ccc(C)c(-c3ccc(C(=O)O)cc3)c2)o1` [GW608005], the “%Inh” value with TIE2, in the assay on TLK1, in the assay with TLK2, in the assay with TNIK, with TNK1 and in the assay on TNK2 was 0% in each case. Also, the “%Inh” value with TNNI3K came out at 0%; with TRKA it was 0%; in the assay on TRKB it was 20%; in the assay with TRKC it was 0%.

As to `COc1ccc(-c2coc3ccc(-c4nnc(SCc5cccc(C#N)c5)o4)cc23)cc1`, the “%Inh” value in the assay with TIE2 stood at 5%; in the assay on TLK1, 25%; with TLK2, 0%; in the assay with TNIK, 21%; in the assay on TNK1 it was 10%; in the assay on TNK2 it was 0%. The “%Inh” value in the assay with TNNI3K came to 20%; in the assay with TRKA, 17%; in the assay on TRKB, 0%; in the assay on TRKC it was 3%.

For the compound `O=C(NCc1cccs1)c1cc(C(=O)c2c(Cl)cccc2Cl)c[nH]1` [GW823670], the “%Inh” value in the assay with TIE2 is recorded as 2%; in the assay with TLK1, 0%; in the assay with TLK2, 0%; with TNIK it was 5%; with TNK1 it was 26%; in the assay with TNK2, 0%. Further, the “%Inh” value in the assay on TNNI3K, with TRKA, in the assay on TRKB and in the assay with TRKC was 0% throughout.

As for `COC(=O)c1c(-c2ccccc2)c2cc(Br)ccc2c(=O)n1Cc1ccc(S(C)(=O)=O)cc1`, the “%Inh” value with TIE2 is given as 3%; in the assay on TLK1, 14%; in the assay on TLK2 it was 0%; in the assay with TNIK it was 0%; in the assay with TNK1, 0%; in the assay on TNK2 it was 1%. The “%Inh” value in the assay with TNNI3K was 0%; in the assay with TRKA, 0%; in the assay on TRKB it was 0%; in the assay with TRKC, 24%.

On to `Nc1n[nH]c2nnc(-c3ccccc3)c(-c3ccccc3)c12` [GW554060], for which the “%Inh” value is on record as 0% in the assay on TIE2; 0% with TLK1; 0% in the assay on TLK2; 0% with TNIK; 0% in the assay with TNK1; 19% in the assay on TNK2. For the same compound, the “%Inh” value in the assay on TNNI3K worked out at 0%; with TRKA it was 0%; in the assay with TRKB, 14%; in the assay on TRKC, 24%.

On to `COc1cccc(C2=C(Nc3cccc(C(=O)O)c3)C(=O)NC2=O)c1` [SB-390770], for which the “%Inh” value with TIE2 came to 37%; in the assay on TLK1, 7%; with TLK2, 0%; in the assay on TNIK it was 4%; in the assay on TNK1, 0%; in the assay on TNK2, 12%. Further, the “%Inh” value in the assay on TNNI3K amounted to 8%; with TRKA, 56%; in the assay with TRKB, 0%; in the assay with TRKC, 0%.

Take `COc1ccc(-n2cnc3c(N)ncnc32)cc1` [SKF-97236]: the “%Inh” value came to 18% with TIE2; 0% in the assay on TLK1; 0% in the assay with TLK2; 18% with TNIK; 0% with TNK1; 0% in the assay with TNK2. The “%Inh” value turned out to be 18% in the assay on TNNI3K, 61% in the assay with TRKA, 9% with TRKB and 0% with TRKC.

Take `Cc1ccc(Oc2ccc(Nc3ncnc4cc[nH]c34)cc2C)cn1`: the “%Inh” value in the assay with TIE2 is 13%; in the assay on TLK1 it was 6%; in the assay with TLK2, 12%; in the assay on TNIK it was 0%; in the assay with TNK1 it was 0%; with TNK2 it was 12%. The “%Inh” value is given as 3% in the assay on TNNI3K, 42% in the assay with TRKA, 14% with TRKB and 17% with TRKC.

As to `COc1ccc(Nc2nccc(N3CCC(NS(=O)(=O)c4ccc(NC(C)=O)cc4)C3)n2)cc1` (stereo not drawn) [GSK1379729], the “%Inh” value was 8% in the assay on TIE2; 0% in the assay on TLK1; 0% with TLK2; 0% in the assay on TNIK; 18% in the assay on TNK1; 12% in the assay with TNK2. Further, the “%Inh” value is listed as 100% in the assay on TNNI3K, 65% with TRKA, 0% in the assay with TRKB and 19% in the assay on TRKC.

For the compound `Nc1nc(-c2ccccc2F)c(-c2ccnc3ccccc23)s1` [GW560459], the “%Inh” value was found to be 3% in the assay with TIE2; 0% in the assay with TLK1; 0% with TLK2; 65% in the assay with TNIK; 0% in the assay with TNK1; 3% in the assay with TNK2. Further, the “%Inh” value was determined as 94.1% in the assay on TNNI3K, 0% with TRKA, 26% in the assay on TRKB and 31% in the assay on TRKC.

For `COc1cc(Nc2ccnc3ccc(C(F)(F)F)cc23)cc(OC)c1OC` [GW577382], the “%Inh” value is listed as 0% with TIE2; 6% with TLK1; 0% in the assay on TLK2; 0% in the assay on TNIK; 14% in the assay on TNK1; 16% in the assay on TNK2. In addition, the “%Inh” value in the assay with TNNI3K turned out to be 24%; with TRKA it was 48%; in the assay on TRKB, 0%; in the assay with TRKC, 14%.

For the compound `CCC(=O)c1c(-c2ccccc2)c2cc(Cl)ccc2c(=O)n1Cc1cc(S(C)(=O)=O)n(CC(N)=O)n1`, the “%Inh” value is 24% in the assay on TIE2; 2% in the assay with TLK1; 0% in the assay with TLK2; 4% with TNIK; 0% in the assay on TNK1; 0% in the assay on TNK2. Moreover, the “%Inh” value in the assay with TNNI3K, in the assay with TRKA, in the assay with TRKB and with TRKC was 0% throughout.
